The subject of assay [1] is PRMT1 (protein arginine N-methyltransferase 1). Briefly: small molecules binding arginine methyltransferase PRMT1 – biochemical, small-molecule microarray, 635 nm fluorescence, primary screen (AID 1088).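 Further: binding of Prmt1 protein to compounds spotted on small-molecule microarray slides.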 The note with it: higher = more signal.
Assay [2] can be described thus: growth effects on S. cerevisiae YJM789 – YJM789 clinical isolate, OD600, 24 h, basal, primary screen (AID 1089).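 Further: growth of clinical yeast isolate S. cerevisiae YJM 789 seeded 1000 cells per well; test concentration not given here.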 The note with it: higher = more signal, called active from +8 up or from −8 down.
Assay [3] can be described thus: S. pombe growth modifiers, basal conditions – strain 972, OD600, 24 h, no modulator, primary screen (AID 1090).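 Further: basal condition with compound alone and no growth modifier present; test concentration not given here.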 The note with it: S. pombe 972 growth, higher = more signal, called active from +8 up or from −8 down.
A short description of assay [4]: budding yeast growth modifiers under rapamycin – strain BY4716, OD600, 96 h, primary screen (AID 1091). Further: test concentration not given here. Particulars: S. cerevisiae BY4716 + rapamycin, higher = more signal, called active from +8 up or from −8 down.
The target in assay [5] is Torsin-1A-interacting protein 2 (Homo sapiens) (UniProt Q8NFQ8). Briefly: small molecules binding lysate-expressed LULL1 – cell lysate, human LULL1 lysate, 635/667 nm fluorescence, primary screen (AID 1092).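 Further: probe is lysate of COS7 cells overexpressing human LULL1; score merges per-feature 667 nm fluorescence with signal-to-noise.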 The note with it: small-molecule microarray, hLULL1 lysate binding, 635 nm fluorescence; higher = more signal.
Assay [6] can be described thus: optical density change of DRC41 E. coli – strain DRC41, OD650, 24 h, E. coli filamentation project, primary screen (AID 1093).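 Further: MC1000 strain lacking acrAB efflux and sulA so SOS filamentation is blocked; test concentration not given here.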 Particulars: E. coli DRC41 growth, higher = more signal, called active from +8 up or from −8 down.
Assay [7] in a line: probe aLefty2 binding to arrayed compounds – biochemical, biotinylated probe, 635/667 nm fluorescence, primary screen (AID 1094).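 Further: score merges spot fluorescence near 667 nm with spot signal-to-noise ratio.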 The note with it: small-molecule microarray, higher = more signal.
The test system of assay [8] is Noggin (protein binding on small-molecule microarray). As to the kind of experiment: small molecules binding Noggin protein – biochemical, 635/667 nm fluorescence, primary screen (AID 1095).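 Further: score merges 667 nm feature fluorescence with signal to noise over triplicate slides.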 Particulars: 635 nm fluorescence, higher = more signal.
In assay [9] the target is Neurogenic locus notch homolog protein 3 (Homo sapiens) (UniProt Q9UM47). As to the kind of experiment: small molecules binding NOTCH3 protein – biochemical, 635/667 nm fluorescence, primary screen (AID 1096). The note with it: small-molecule microarray, 635 nm fluorescence, higher = more signal.
A short description of assay [10]: probe aEGFR binding to arrayed compounds – biochemical, biotinylated probe, 635/667 nm fluorescence, primary screen (AID 1097).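 Further: probe is a biotinylated anti-EGFR antibody binding compounds printed on slides; score combines fluorescence near 667 nm and signal to noise of each spot.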 Particulars: small-molecule microarray, higher = more signal.

Active and inactive are the calls of the source.

Sequence of Neurogenic locus notch homolog protein 3 (Homo sapiens) (Q9UM47 whole entry, looked up): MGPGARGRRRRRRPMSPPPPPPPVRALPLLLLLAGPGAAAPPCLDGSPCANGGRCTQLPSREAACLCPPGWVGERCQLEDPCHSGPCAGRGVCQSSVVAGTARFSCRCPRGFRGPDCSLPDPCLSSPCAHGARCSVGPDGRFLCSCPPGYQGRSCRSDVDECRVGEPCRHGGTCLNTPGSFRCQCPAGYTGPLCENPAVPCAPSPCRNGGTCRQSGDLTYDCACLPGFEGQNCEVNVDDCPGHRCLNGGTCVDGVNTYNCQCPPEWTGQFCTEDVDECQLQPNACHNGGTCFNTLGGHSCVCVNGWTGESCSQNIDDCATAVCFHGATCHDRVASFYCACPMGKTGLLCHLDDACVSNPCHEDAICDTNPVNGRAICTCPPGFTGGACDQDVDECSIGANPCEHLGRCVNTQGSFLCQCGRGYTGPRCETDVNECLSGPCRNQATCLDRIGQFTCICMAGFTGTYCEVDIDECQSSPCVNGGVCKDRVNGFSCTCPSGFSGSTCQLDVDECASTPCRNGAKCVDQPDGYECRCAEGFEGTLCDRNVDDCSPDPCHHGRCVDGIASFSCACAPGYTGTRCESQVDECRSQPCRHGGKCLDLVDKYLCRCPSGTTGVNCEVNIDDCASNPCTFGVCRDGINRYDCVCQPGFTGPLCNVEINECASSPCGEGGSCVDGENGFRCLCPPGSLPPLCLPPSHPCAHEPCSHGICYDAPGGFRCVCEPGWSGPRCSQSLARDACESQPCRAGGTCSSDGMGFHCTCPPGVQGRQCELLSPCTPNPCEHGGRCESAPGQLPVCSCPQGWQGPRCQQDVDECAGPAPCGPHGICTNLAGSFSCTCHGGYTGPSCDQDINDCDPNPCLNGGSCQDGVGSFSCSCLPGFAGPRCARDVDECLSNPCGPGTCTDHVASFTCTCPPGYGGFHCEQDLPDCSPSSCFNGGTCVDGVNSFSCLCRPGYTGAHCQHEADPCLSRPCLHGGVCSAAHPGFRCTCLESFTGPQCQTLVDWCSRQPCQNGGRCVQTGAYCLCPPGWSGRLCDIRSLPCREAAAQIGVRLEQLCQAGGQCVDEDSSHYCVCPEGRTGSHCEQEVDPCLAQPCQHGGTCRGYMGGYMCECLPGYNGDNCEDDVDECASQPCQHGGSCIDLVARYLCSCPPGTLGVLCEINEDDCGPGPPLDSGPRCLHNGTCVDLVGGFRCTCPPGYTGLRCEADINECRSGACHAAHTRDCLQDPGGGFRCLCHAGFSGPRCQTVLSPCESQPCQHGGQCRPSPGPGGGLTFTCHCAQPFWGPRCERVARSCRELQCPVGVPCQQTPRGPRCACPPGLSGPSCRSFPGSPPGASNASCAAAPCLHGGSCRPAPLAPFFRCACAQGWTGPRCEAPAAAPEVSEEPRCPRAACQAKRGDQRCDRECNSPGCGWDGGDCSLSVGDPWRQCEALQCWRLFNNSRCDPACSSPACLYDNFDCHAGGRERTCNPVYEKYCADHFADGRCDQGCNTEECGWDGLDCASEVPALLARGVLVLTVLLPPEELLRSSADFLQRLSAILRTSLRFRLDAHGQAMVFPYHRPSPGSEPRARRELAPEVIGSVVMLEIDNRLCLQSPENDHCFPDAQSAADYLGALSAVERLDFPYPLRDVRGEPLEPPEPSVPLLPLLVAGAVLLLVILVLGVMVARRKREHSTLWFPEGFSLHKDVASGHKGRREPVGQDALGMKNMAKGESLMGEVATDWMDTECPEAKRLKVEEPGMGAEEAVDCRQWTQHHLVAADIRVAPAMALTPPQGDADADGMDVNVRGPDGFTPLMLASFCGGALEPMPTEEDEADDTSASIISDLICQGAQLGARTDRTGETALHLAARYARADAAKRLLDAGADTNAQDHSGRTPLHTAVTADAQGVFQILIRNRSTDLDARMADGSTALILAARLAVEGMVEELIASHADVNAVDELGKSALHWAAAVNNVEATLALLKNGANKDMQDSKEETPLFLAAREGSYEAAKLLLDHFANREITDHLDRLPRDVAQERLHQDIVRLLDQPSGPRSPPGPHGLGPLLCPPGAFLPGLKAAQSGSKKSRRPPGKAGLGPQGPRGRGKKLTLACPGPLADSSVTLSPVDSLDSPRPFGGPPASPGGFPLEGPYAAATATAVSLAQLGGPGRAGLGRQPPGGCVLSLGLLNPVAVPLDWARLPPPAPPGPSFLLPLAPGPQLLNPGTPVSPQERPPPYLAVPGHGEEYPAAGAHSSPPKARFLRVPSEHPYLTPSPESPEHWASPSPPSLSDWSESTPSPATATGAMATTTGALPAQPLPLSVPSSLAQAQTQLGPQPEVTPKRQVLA
Sequence of Torsin-1A-interacting protein 2 (Homo sapiens) (Q8NFQ8 whole entry, looked up): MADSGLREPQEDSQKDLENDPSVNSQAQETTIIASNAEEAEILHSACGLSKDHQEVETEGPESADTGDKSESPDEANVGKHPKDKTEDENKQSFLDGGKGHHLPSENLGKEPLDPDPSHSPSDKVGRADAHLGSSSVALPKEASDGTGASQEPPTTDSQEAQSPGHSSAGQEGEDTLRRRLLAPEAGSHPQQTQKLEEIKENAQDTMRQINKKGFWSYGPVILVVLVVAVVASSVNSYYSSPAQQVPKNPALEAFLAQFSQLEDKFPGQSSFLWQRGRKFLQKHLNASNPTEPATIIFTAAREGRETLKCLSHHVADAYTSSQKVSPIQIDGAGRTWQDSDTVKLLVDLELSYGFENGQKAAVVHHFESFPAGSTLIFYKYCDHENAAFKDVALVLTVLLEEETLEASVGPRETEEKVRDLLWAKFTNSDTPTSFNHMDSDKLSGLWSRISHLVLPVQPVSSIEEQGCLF

In the case of `CC[C@@H](O[Si](C#C[Si](C(C)C)(C(C)C)C(C)C)(C(C)C)C(C)C)c1cn(Cc2cccc(Cl)c2)nn1`, the composite z-score in assay [1] is 0.869; in [5], -0.0557; in [7] it was -0.138; in [8], 0.523; in assay [9], 0.932; in assay [10], -0.113. Besides, the z-score was 0.978 (inactive) in [2], 0.719 (inactive) in [3], 1.44 (inactive) in assay [4] and 0.909 (inactive) in [6].

Turning to `COc1cccc(C)c1NC(=O)O[C@H]1[C@H](OC(=O)Nc2ccc3c(c2)OCO3)[C@H](OC(=O)Nc2ccc3c(c2)OCO3)[C@@H](OC)O[C@@H]1CO`, the composite z-score in assay [1] is 1.55; in assay [5], 3.19; in assay [7], 0.107; in assay [8], 0.701; in assay [9], 1.04; in assay [10], -0.0192. Also, the z-score was 1.5 (inactive) in [2], 0.718 (inactive) in assay [3], 4.29 (inactive) in assay [4] and 0.358 (inactive) in assay [6].

As to `C=CCC(OC(C)=O)[C@@H]1[C@@H](N(Cc2cccc3ccccc23)C(=O)c2ccc(C)cc2)c2cc(OCCCO)ccc2N1C(=O)Cc1ccc2ccccc2c1` (stereo not given in full), the composite z-score in [1] was -0.52; in assay [5] it was 0.318; in assay [7] it was -0.113; in assay [8], -0.206; in assay [9], 0.141; in assay [10], -0.184. In addition, the z-score in assay [2] is -1.8 (inactive); in assay [3], -0.825 (inactive); in [4], -0.614 (inactive); in [6], 1.17 (inactive).

For `CC(C)(C)OC(=O)CC[C@@]1(C(=O)N2CCOCC2)N=C(c2ccc(OCCCO)cc2)O[C@@H]1c1ccccc1CN=[N+]=[N-]`, the composite z-score in [1] was found to be 1.38; in assay [5] it was 3.83; in [7], 0.313; in assay [8], 1.06; in assay [9], 0.985; in assay [10] it was 0.103. The z-score in assay [2] was -0.335 (inactive); in assay [3], -0.183 (inactive); in assay [4] it was -0.654 (inactive); in assay [6], 0.675 (inactive).

As to `O=C1NC(=O)C2C1C=CC(C(O)C1CCCCC1)N2Nc1ccccn1` (stereo not given), the composite z-score is 0.327 in assay [1]; 2.43 in assay [5]; 0.0078 in [7]; -0.401 in [8]; 0.492 in [9]; -0.104 in assay [10]. For the same compound, the z-score is 0.459 (inactive) in assay [2], 0.633 (inactive) in assay [3], 0.117 (inactive) in assay [4] and -1.5 (inactive) in assay [6].

Turning to `COC(=O)C1(CC(C)C)C=C2C(=C(C)C(=O)C2C)CN1` (stereo not given), the composite z-score in [1] is -0.999; in assay [5] it was 2.1; in [7] it was 0.374; in [8], -0.054; in assay [9], 0.379; in [10], 0.449. The z-score in assay [2] is -0.355 (inactive); in assay [3], 0.543 (inactive); in [4], 0.202 (inactive); in assay [6], -0.698 (inactive).

With `COc1ccc(CCNC(=O)[C@@]2(c3ccc([N+](=O)[O-])cc3)CC(=O)N(C3CCCCC3)[C@@H]2c2ccc(CO)cc2I)cc1`, the composite z-score was 1.39 in assay [1]; 2.34 in [5]; -0.0544 in [7]; 0.153 in assay [8]; 0.594 in assay [9]; 0.227 in assay [10]. The z-score in assay [2] is 0.717 (inactive); in [3] it was 0.0908 (inactive); in [4] it was 5.88 (inactive); in [6], 0.793 (inactive).

As for `COc1ccc(-c2cc3c(c(CCc4ccccc4)n2)[Si](C(C)C)(C(C)C)O[C@H]3c2ccccc2)cn1`, the composite z-score in assay [1] was 0.469; in assay [5], -0.0354; in [7], -0.213; in assay [8] it was 0.75; in [9] it was 0.439; in [10], -0.0749. Besides, the z-score in assay [2] was 0.646 (inactive); in [3] it was -0.0525 (inactive); in assay [4], 1.23 (inactive); in [6] it was -1.12 (inactive).

`OCCCc1cc[n+](Cc2cc3c(cc2Br)OCO3)cc1`: the composite z-score in assay [1] was 0.115; in assay [5] it was -0.0854; in assay [7], 0.193; in [8], -0.617; in assay [9], -0.785; in [10] it was -0.12. Moreover, the z-score is -0.41 (inactive) in assay [2], -0.688 (inactive) in [3], -0.213 (inactive) in [4] and 0.0566 (inactive) in assay [6].

Turning to `C=CCOC(=O)[C@@H]1[C@H]2C(=O)O[C@H](c3ccccc3)[C@H](c3ccccc3)N2[C@H](c2ccc(OCCOC(=O)[C@@H]3C[C@@H]4C(=O)N[C@@H](CC(C)C)C(=O)N4[C@@H]3c3ccc(O)cc3)cc2)[C@@]12C(=O)Nc1ccc(I)cc12`, the composite z-score in assay [1] is 1.56; in assay [5], 1.82; in [7], -0.0321; in [8] it was 1.69; in assay [9], 1.08; in assay [10], 0.105. Also, the z-score was -0.677 (inactive) in [2], 1.63 (inactive) in [3], 18.2 (active) in [4] and 1.16 (inactive) in assay [6].

`COc1ccc(C(O)C2C=CC3C(=O)N(c4ccccc4)C(=O)C3N2Nc2ccccc2F)c2ccccc12` (stereo not given): the composite z-score in assay [1] came to 1.55; in assay [5], 3.33; in assay [7], 0.582; in assay [8] it was 0.117; in assay [9], 1.05; in [10] it was 0.697. Moreover, the z-score in assay [2] is -0.466 (inactive); in assay [3], -0.0101 (inactive); in assay [4], 0.257 (inactive); in assay [6] it was -0.0841 (inactive).

With `O=C(CS)NCCCCCCNC(=O)[C@H]1C[C@H]2C(=O)NCC(=O)N2[C@H]1c1cccc(OCCO)c1`, the composite z-score was 0.863 in [1]; 2.47 in [5]; 0.0657 in assay [7]; 0.6 in [8]; 0.471 in assay [9]; -0.0612 in [10]. The z-score in assay [2] is -0.573 (inactive); in assay [3], -0.372 (inactive); in assay [4], 0.585 (inactive); in assay [6], 1.25 (inactive).

As for `C=CCN1C(=O)[C@]2(O[C@H](CCO)[C@@H]([Si](C)(C)c3ccc(OC)cc3)[C@@H]2C)c2cc(N3C(=O)c4ccccc4Oc4ccccc43)ccc21`, the composite z-score is 1.41 in assay [1]; 2.13 in [5]; -0.0658 in assay [7]; 0.458 in [8]; 0.803 in assay [9]; -0.115 in assay [10]. In addition, the z-score in assay [2] was 0.922 (inactive); in assay [3], 0.729 (inactive); in [4], 35.6 (active); in assay [6], 0.77 (inactive).

Turning to `Cc1cccc([C@H]2C[C@H]3C(Br)=C[C@@]2(CO)C(=O)[C@]32CO2)c1`, the composite z-score in assay [1] was 0.378; in [5] it was 2.39; in assay [7], -0.114; in [8], 0.783; in assay [9], 0.353; in [10], -0.219. The z-score in assay [2] was -1.54 (inactive); in assay [3] it was -2.89 (inactive); in [4], -0.75 (inactive); in assay [6], -0.316 (inactive).

Values taken from PubChem BioAssay.
